Assay results published in PubChem BioAssay (NCI).
About 79,000 compounds went through this panel and 15% of them were active in at least one assay; those are over-represented in the sample as a whole. Unmarked numbers belong to inactive results. The source made the active and inactive calls. Rule as the data show it: active = growth inhibition above about 70%; inactive = the rest.

Assays:
[1] = NCI Yeast Anticancer Drug Screen. Data for the rad50 strain (AID 155);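 also: 0% = growth of vehicle-only cultures of the same strain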; conditions: S. cerevisiae rad50 strain growth inhibition; at 50.0 µM; stronger effect = higher value
How it was run: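 Vehicle-treated cultures provide the reference for the growth inhibition reported for compound-exposed, repair-deficient yeast.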

[2] = NCI Yeast Anticancer Drug Screen. Data for the mec2-1 strain (AID 157); conditions: S. cerevisiae mec2-1 strain, at 50.0 µM, stronger effect = higher value
How it was run: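 Using mec2-1 yeast: add compound, measure growth, express inhibition versus vehicle-treated cultures.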

[3] = NCI Yeast Anticancer Drug Screen. Data for the sgs1 mgt1 strain (AID 161);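 also: 0% = growth of cultures given vehicle only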; conditions: S. cerevisiae sgs1 mgt1 strain, at 50.0 µM, stronger effect = higher value
How it was run: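 This yeast growth screen uses a strain with defined DNA-repair lesions; compound-treated growth is compared with vehicle-treated growth.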

[4] = NCI Yeast Anticancer Drug Screen. Data for the cln2 rad14 strain (AID 165);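 also: 0% = growth equal to vehicle treated cultures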; conditions: S. cerevisiae cln2 rad14 strain, at 50.0 µM, stronger effect = higher value
How it was run: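 Yeast strain cln2 rad14, bearing defects in cell cycle control and DNA repair, serves as the test system; values reflect growth inhibition compared with vehicle.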

[5] = NCI Yeast Anticancer Drug Screen. Data for the bub3 strain (AID 167); conditions: S. cerevisiae bub3 mutant strain, at 50.0 µM, stronger effect = higher value
How it was run: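 Mutant yeast screening strain plus compound; vehicle-treated cultures serve as the 0% inhibition reference.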

[6] = NCI Yeast Anticancer Drug Screen. Data for the mlh1 rad18 strain (AID 175); conditions: S. cerevisiae mlh1 rad18 strain growth inhibition; at 50.0 µM; stronger effect = higher value
How it was run: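 Steps: expose repair-defective yeast to compound; measure growth; express inhibition against vehicle-treated controls.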

## O=[N+]([O-])c1ccc(C2ON2c2ccccc2)cc1 (centres undefined) (tested in a mixture with another compound)
[1]
  growth inhibition: 3.95%
[2]
  growth inhibition: -1.45%
[3]
  growth inhibition: 20.7%
[4]
  growth inhibition: -9.7%
[5]
  growth inhibition: -7.4%
[6]
  growth inhibition: 25.6%

## CC(=O)OCC1=COC(OC(=O)CC(C)(C)OC(C)=O)C2C1=CC(OC(=O)CC(C)C)[C@@]21CO1 (some centres undefined)
[1]
  growth inhibition: 14.4%
[2]
  growth inhibition: 16.4%
[3]
  growth inhibition: 3.6%
[4]
  growth inhibition: 6.3%
[5]
  growth inhibition: 6.75%
[6]
  growth inhibition: 9.95%

## CCCC(=O)OC1CCCC1
[1]
  growth inhibition: 27.9%
[2]
  growth inhibition: 27.8%
[3]
  growth inhibition: 20.4%
[4]
  growth inhibition: 24.1%
[5]
  growth inhibition: 21.8%
[6]
  growth inhibition: 28.7%

## C/C(CC(=O)Nc1ccccn1)=N\c1ccccn1
[1]
  growth inhibition: 14.2%
[2]
  growth inhibition: -16.5%
[3]
  growth inhibition: -6.6%
[4]
  growth inhibition: -0.35%
[5]
  growth inhibition: 1.95%
[6]
  growth inhibition: 9.95%

## CC1=C(C(=O)Nc2ccc([N+](=O)[O-])cc2)C(c2ccco2)C(C(=O)Nc2ccc([N+](=O)[O-])cc2)=C(C)N1
[1]
  growth inhibition: 30.2%
[2]
  growth inhibition: 35.5%
[3]
  growth inhibition: 34.4%
[4]
  growth inhibition: 38.2%
[5]
  growth inhibition: 43.5%
[6]
  growth inhibition: 14.9%

## O=C1c2ccccc2C(=O)N1c1ccccc1Cl
[1]
  growth inhibition: 4.45%
[2]
  growth inhibition: -11%
[3]
  growth inhibition: 27.8%
[4]
  growth inhibition: -111%
[5]
  growth inhibition: 39%
[6]
  growth inhibition: 19.7%

## CC[n+]1ccc(/C=C\c2c(Cl)cccc2Cl)cc1
[1]
  growth inhibition: -1.45%
[2]
  growth inhibition: -17.6%
[3]
  growth inhibition: 5.65%
[4]
  growth inhibition: 3%
[5]
  growth inhibition: 7.8%
[6]
  growth inhibition: 12.1%

## Cc1cc(=O)c2c(C)nn(-c3ccccc3)c2[nH]1
[1]
  growth inhibition: -16.3%
[2]
  growth inhibition: -36.2%
[3]
  growth inhibition: 10.3%
[4]
  growth inhibition: -9.15%
[5]
  growth inhibition: 2.4%
[6]
  growth inhibition: -1.85%

## O=[N+]([O-])c1ccc(N=Cc2ccccc2O)c(O)c1
[1]
  growth inhibition: 21.9%
[2]
  growth inhibition: -4.05%
[3]
  growth inhibition: 2.75%
[4]
  growth inhibition: -8.55%
[5]
  growth inhibition: 20.8%
[6]
  growth inhibition: -2.05%

## [N-]=[N+]=NC12CC3C4CC5CC3C(C1)C(C5)C4C2
[1]
  growth inhibition: 10.3%
[2]
  growth inhibition: 0.6%
[3]
  growth inhibition: -6.65%
[4]
  growth inhibition: 10.2%
[5]
  growth inhibition: -6.15%
[6]
  growth inhibition: -8.45%

## Cc1cc(N(CCCOS(C)(=O)=O)CCCOS(C)(=O)=O)ccc1C=Nc1cc(Cl)c(O)c(Cl)c1
[1]
  growth inhibition: 31.7%
[2]
  growth inhibition: 21.4%
[3]
  growth inhibition: 62.8%
[4]
  growth inhibition: 8.65%
[5]
  growth inhibition: 34.7%
[6]
  growth inhibition: 54.5%

## CC(C)C1CC(O)C(C)C(C(C)C)C1 (centres undefined)
[1]
  growth inhibition: 4.05%
[2]
  growth inhibition: -17.5%
[3]
  growth inhibition: -12.9%
[4]
  growth inhibition: -28.2%
[5]
  growth inhibition: -1.65%
[6]
  growth inhibition: -20.6%

## COC(=O)c1ccc(S(=O)(=O)O)cc1[N+](=O)[O-]
[1]
  growth inhibition: 3.05%
[2]
  growth inhibition: 11.9%
[3]
  growth inhibition: 2.5%
[4]
  growth inhibition: -11.2%
[5]
  growth inhibition: 11.8%
[6]
  growth inhibition: 24.4%

## C1CCC2(CC1)OCCO2
[1]
  growth inhibition: -0.75%
[2]
  growth inhibition: -37.9%
[3]
  growth inhibition: -20.8%
[4]
  growth inhibition: 1.3%
[5]
  growth inhibition: -7.85%
[6]
  growth inhibition: 0.6%

## O/C=C(\Cl)CCl
[1]
  growth inhibition: 17.2%
[2]
  growth inhibition: -7.15%
[3]
  growth inhibition: 12.4%
[4]
  growth inhibition: 11.9%
[5]
  growth inhibition: 5.1%
[6]
  growth inhibition: 16.2%

## CC(=O)/C=C/CCC(=O)/C=C/C(=O)OC(CCC(=O)/C=C/C(=O)O)CC(C)=O (centres undefined)
[1]
  growth inhibition: -5.25%
[2]
  growth inhibition: -30.4%
[3]
  growth inhibition: -18.4%
[4]
  growth inhibition: 19.1%
[5]
  growth inhibition: -24.1%
[6]
  growth inhibition: -5.95%

## COc1ccc(CCNC(=O)C(Sc2ccccn2)c2ccccc2)cc1OC (centres undefined)
[1]
  growth inhibition: 20.6%
[2]
  growth inhibition: -29.4%
[3]
  growth inhibition: 5.35%
[4]
  growth inhibition: 23.1%
[5]
  growth inhibition: 30.6%
[6]
  growth inhibition: 27.8%

## CCCCCCCCCCCCCCCCCC(CCCCCCCC)CCCCCCCC
[1]
  growth inhibition: -5.15%
[2]
  growth inhibition: 0.65%
[3]
  growth inhibition: -30.8%
[4]
  growth inhibition: 3.3%
[5]
  growth inhibition: 0.25%
[6]
  growth inhibition: 23.6%

## O=C1C[C@@]23CCC4(CC2=CCC[C@H]3O1)OCCO4
[1]
  growth inhibition: -16.9%
[2]
  growth inhibition: -19.6%
[3]
  growth inhibition: 3.2%
[4]
  growth inhibition: 14.7%
[5]
  growth inhibition: 17.5%
[6]
  growth inhibition: -12.3%

## CC(=O)Nc1cccc2c1C(=O)c1c(c(O)c3ccccc3c1O)C2=O
[1]
  growth inhibition: 24.9%
[2]
  growth inhibition: -9.85%
[3]
  growth inhibition: -12.8%
[4]
  growth inhibition: -9.3%
[5]
  growth inhibition: -8.4%
[6]
  growth inhibition: -1.85%

## CC(=O)OC1CCC2(C)C(=CCC3C2CCC2(C)C3CCC23OCCS3)C1 (centres undefined)
[1]
  growth inhibition: 34.5%
[2]
  growth inhibition: 3.4%
[3]
  growth inhibition: 9.35%
[4]
  growth inhibition: 9.1%
[5]
  growth inhibition: -4.35%
[6]
  growth inhibition: 8.5%

## O=C1C(=C(C(F)(F)Cl)C(F)(F)Cl)C2CCC1C2 (centres undefined)
[1]
  growth inhibition: 12%
[2]
  growth inhibition: -3.35%
[3]
  growth inhibition: 14.3%
[4]
  growth inhibition: 14.6%
[5]
  growth inhibition: 21.2%
[6]
  growth inhibition: 7.7%

## CCCCC(C)(CCN)CCCC
[1]
  growth inhibition: 5.05%
[2]
  growth inhibition: 1.4%
[3]
  growth inhibition: -5.05%
[4]
  growth inhibition: 7.4%
[5]
  growth inhibition: -3%
[6]
  growth inhibition: 0.1%

## COc1ccc(CC(N)C(=O)NC2C(CO)OC(n3cnc4c(N)ncnc43)C2O)cc1 (centres undefined)
[1]
  growth inhibition: 5.65%
[2]
  growth inhibition: -28.6%
[3]
  growth inhibition: -1.6%
[4]
  growth inhibition: -74.3%
[5]
  growth inhibition: -0.25%
[6]
  growth inhibition: -12.8%

## COc1cccc(/C=N/[N-]C(N)=O)c1[O-].[OH3+].[Pd+2]
[1]
  growth inhibition: 7.65%
[2]
  growth inhibition: 8.2%
[3]
  growth inhibition: 15.9%
[4]
  growth inhibition: 7.4%
[5]
  growth inhibition: 18.9%
[6]
  growth inhibition: 21.6%

## CC(C)(C)C(=CS(=O)/N=C/c1ccccc1)C(C)(C)C (centres undefined)
[1]
  growth inhibition: -27.4%
[2]
  growth inhibition: -33%
[3]
  growth inhibition: -28.6%
[4]
  growth inhibition: -7%
[5]
  growth inhibition: -37%
[6]
  growth inhibition: -9.85%

## N#CSCc1cc(Cl)c(CSC#N)c(Cl)c1Cl
[1]
  growth inhibition: -6.95%
[2]
  growth inhibition: 22.2%
[3]
  growth inhibition: -3%
[4]
  growth inhibition: 16.6%
[5]
  growth inhibition: 13.2%
[6]
  growth inhibition: 31.4%

## O=[N+]([O-])c1cc(Br)ccc1N1CCCCC1
[1]
  growth inhibition: -3.15%
[2]
  growth inhibition: -3.55%
[3]
  growth inhibition: 2.25%
[4]
  growth inhibition: -18.1%
[5]
  growth inhibition: 17.9%
[6]
  growth inhibition: -20.8%

## O=c1[nH]nc(Cc2ccccc2)n1CCCl
[1]
  growth inhibition: 16.9%
[2]
  growth inhibition: 13.8%
[3]
  growth inhibition: 15.6%
[4]
  growth inhibition: -3.7%
[5]
  growth inhibition: 8.35%
[6]
  growth inhibition: 11.5%

## O=C(O)c1ccc(NC(=S)NC(=O)c2cccc([N+](=O)[O-])c2)cc1
[1]
  growth inhibition: 5.55%
[2]
  growth inhibition: 16%
[3]
  growth inhibition: 16%
[4]
  growth inhibition: 16.8%
[5]
  growth inhibition: 23.6%
[6]
  growth inhibition: 23.6%

## CC(=O)O[C@H]1CC[C@@]2(C)C(=CC[C@H]3[C@@H]4CC[C@H](c5cc(C(F)(F)F)n(C(C)=O)n5)[C@@]4(C)CC[C@@H]32)C1
[1]
  growth inhibition: 11.3%
[2]
  growth inhibition: -6.7%
[3]
  growth inhibition: -40.6%
[4]
  growth inhibition: 2.55%
[5]
  growth inhibition: -19.6%
[6]
  growth inhibition: 12.4%

## CCCCC/C(C)=N\O
[1]
  growth inhibition: -19%
[2]
  growth inhibition: 3.8%
[3]
  growth inhibition: 3.35%
[4]
  growth inhibition: -13.6%
[5]
  growth inhibition: -7.15%
[6]
  growth inhibition: 13.2%

## NC12CC3CC(C1)CC(Cl)(C3)C2
[1]
  growth inhibition: -12.6%
[2]
  growth inhibition: -26.9%
[3]
  growth inhibition: -32.4%
[4]
  growth inhibition: -3.5%
[5]
  growth inhibition: -35.9%
[6]
  growth inhibition: 4.1%

## CC1(C)C=C(O)C=C(O)C1
[1]
  growth inhibition: 14.2%
[2]
  growth inhibition: 2.8%
[3]
  growth inhibition: 17.4%
[4]
  growth inhibition: -2.25%
[5]
  growth inhibition: 6.55%
[6]
  growth inhibition: 2.5%

## COc1cc([N+](=O)[O-])ccc1NC(=O)Nc1c(C)n(C)n(-c2ccccc2)c1=O
[1]
  growth inhibition: -17.1%
[2]
  growth inhibition: 1.75%
[3]
  growth inhibition: -8.3%
[4]
  growth inhibition: 92.6% (active)
[5]
  growth inhibition: 0.15%
[6]
  growth inhibition: 6.25%

## OC1CNc2c(ccc3ccccc23)C1 (centres undefined)
[1]
  growth inhibition: 10.7%
[2]
  growth inhibition: -26.4%
[3]
  growth inhibition: -13.4%
[4]
  growth inhibition: -17%
[5]
  growth inhibition: -38%
[6]
  growth inhibition: -6.25%

## COC1OC2COC(C)(c3ccccc3)OC2C(O)C1[NH-].COC1OC2COC(C)(c3ccccc3)OC2C(O)C1[NH-].[Cl][Pt+2][Cl] (centres undefined)
[1]
  growth inhibition: -0.25%
[2]
  growth inhibition: -2.7%
[3]
  growth inhibition: -7.8%
[4]
  growth inhibition: -25.3%
[5]
  growth inhibition: -3.05%
[6]
  growth inhibition: 35.4%

## CC(C)(C)C(=O)/C=C(\OB(F)F)C(C)(C)C
[1]
  growth inhibition: 2.25%
[2]
  growth inhibition: -5.2%
[3]
  growth inhibition: -9.15%
[4]
  growth inhibition: 26.9%
[5]
  growth inhibition: -15.8%
[6]
  growth inhibition: 5.25%

## C/C(CCn1[nH]c(=O)ccc1=O)=N\O
[1]
  growth inhibition: -6.55%
[2]
  growth inhibition: -19.2%
[3]
  growth inhibition: -5.8%
[4]
  growth inhibition: -12.1%
[5]
  growth inhibition: -24.6%
[6]
  growth inhibition: -11.3%
